For the assay, the system named is primary human hepatic stellate cells (donor 1). Kind of assay: scaled lipid accumulation score (0 = DMSO-like, 1 = nortriptyline-like); higher = stronger HSC inactivation (lipid re-accumulation), active = hit call of the paper. The following applies: 48 h.
Where [1] appears, read: library stock concentration: 10 mM.
[2] abbreviates: library stock concentration: 1 mM.
[3] abbreviates: library stock concentration: 80 uM.
The mark [4] stands for this setting: library stock concentration: 400 uM.
Setting [5] is: library stock concentration: 2 mM.
[6] abbreviates: library stock concentration: 3.33 mM.

The record followed here is the supplement of paper PMC9135407.

“And” between values parts separate entries of the source, which are not always exact repeats. Identical values can stand only once. Counter-ions that a name gives are not always drawn. Out of some 5,800 compounds screened, about 620 (11%) showed activity. What follows is part of a selection rich in actives, with near analogues and random picks from the rest. Unmarked numbers belong to inactive results.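 How the source made its calls: active = score above a cut-off or among the top three wells of a plate; in these data no inactive exceeds 0.85.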

For `O=C(O)C1CCCNC1` (configuration not stated), the “scaled lipid accumulation score” value is no more than 0. For the same molecule, the “scaled lipid accumulation score” value under setting [1] was 0.207.

As to `CCCCC[C@@](C)(O)/C=C/[C@@H]1[C@@H](C/C=C\CCCC(=O)O)[C@@H](O)C[C@H]1O` [15(R)-15-methyl Prostaglandin F2.alpha.], the “scaled lipid accumulation score” value under setting [2] was no more than 0. With `O=C(OCc1ccccc1)[C@H](O)c1ccccc1` [(R)-benzyl Mandelate], under setting [2], the “scaled lipid accumulation score” value is no more than 0. On to `C=C(C)[C@@H](CC=C(C)C)C[C@@]12C[C@@H](CC=C(C)C)C(C)(C)[C@@](CC=C(C)C)(C(=O)C(C(=O)c3ccc(O)c(O)c3)=C1O)C2=O` [Garcinol], for which the “scaled lipid accumulation score” value is no more than 0 under setting [3], no more than 0 under setting [4], no more than 0 under setting [5] and no more than 0 under setting [1].

On to `C[C@@H](N)C1CCC(C(=O)Nc2ccncc2)CC1` (some centres not stated), for which the “scaled lipid accumulation score” value under setting [6] is no more than 0. Regarding `O=C(O)CCCC[C@@H]1CCSS1` [Thioctic acid], the “scaled lipid accumulation score” value under setting [1] is no more than -0.027. Take `CC/C(=C\C(=N\O)C(N)=O)C(C)[N+](=O)[O-]` (configuration not stated): the “scaled lipid accumulation score” value under setting [2] was no more than 0. The same measure, in the same setting: for `CC(C)CCC[C@@H](C)CCC[C@@H](C)CCCC(C)CC(=O)O` (some centres not stated) [Phytanic Acid] the value was 0.028. As for `O=C(NCCS(=O)(=O)c1ccc(C(F)(F)F)cn1)c1ccc(Cl)cc1`, the “scaled lipid accumulation score” value reads like this: under setting [6], no more than -0.009; under setting [1], no more than 0.

Turning to `Cc1nc(Nc2ncc(C(=O)Nc3c(C)cccc3Cl)s2)cc(N2CCN(CCO)CC2)n1` [Dasatinib], the “scaled lipid accumulation score” value under setting [3] is no more than 0; the “scaled lipid accumulation score” value under setting [4] is 0.238; the “scaled lipid accumulation score” value under setting [5] was 0.602; the “scaled lipid accumulation score” value under setting [6] is 0.43; the “scaled lipid accumulation score” value under setting [1] was 0.646 and 0.707. For the molecule `C=CC(=O)Nc1cccc(Sc2nc(Nc3ccc(N4CCN(C)CC4)cc3)ncc2Cl)c1`, the “scaled lipid accumulation score” value is, setting by setting: under setting [6], no more than 0; under setting [1], 0.466. Consider `Cc1nc(Nc2ncc(C(=O)Nc3c(C)cccc3Cl)s2)cc(N2CCN(CCO)CC2)n1` [listing 1 of 2 here], for which the “scaled lipid accumulation score” value is 1.18 (active) under setting [5] and 1.48 (active) under setting [1].

As to `Cc1nc(Nc2ncc(C(=O)Nc3c(C)cccc3Cl)s2)cc(N2CCN(CCO)CC2)n1` [listing 2 of 2 here], the “scaled lipid accumulation score” value reads like this: under setting [4], 0.775; under setting [1], 0.677. As to `O=S(=O)(c1ccccc1)N(CC(F)(F)F)c1ccc(C(O)(C(F)(F)F)C(F)(F)F)cc1`, the “scaled lipid accumulation score” value is, setting by setting: under setting [2], 0.1; under setting [6], 0.164; under setting [1], 0.741 and 0.112. As to `N#Cc1ccc2c(c1)N(CCCN1CCC(O)CC1)c1ccccc1S2` [Periciazine], the “scaled lipid accumulation score” value under setting [1] is 0.107.

For the molecule `CN1CCCC(CC2c3ccccc3Sc3ccccc32)C1.Cl.O` (configuration not stated) [Metixene hydrochloride], the “scaled lipid accumulation score” value was 1.12 (active).

With `CN1CCN(C2Cc3ccccc3Sc3ccc(Cl)cc32)CC1` (configuration not stated), the “scaled lipid accumulation score” value under setting [1] is 0.378. For the molecule `C[C@@H](O)CCC[C@@H](O)/C=C/[C@H]1C(O)CC(O)C1CCCCCCC(=O)O` (stereo partly drawn) [15(R),19(R)-hydroxy Prostaglandin F1.alpha.], the “scaled lipid accumulation score” value under setting [2] was no more than 0.

Take `CCc1c2c(nc3ccc(OC(=O)N4CCC(N5CCCCC5)CC4)cc13)-c1cc3c(c(=O)n1C2)COC(=O)[C@]3(O)CC`: the “scaled lipid accumulation score” value under setting [1] is 0.226.

Regarding `CCc1c2c(nc3ccc(OC(=O)N4CCC(N5CCCCC5)CC4)cc13)-c1cc3c(c(=O)n1C2)COC(=O)[C@]3(O)CC` [Irinotecan], the “scaled lipid accumulation score” value was 0.151 under setting [6] and 0.025 under setting [1].

Take `CCc1c2c(nc3ccc(O)cc13)-c1cc3c(c(=O)n1C2)COC(=O)[C@]3(O)CC`: the “scaled lipid accumulation score” value under setting [6] was no more than 0; the “scaled lipid accumulation score” value under setting [1] is 0.297 and ≤ -0.001. Take `CCc1c2c(nc3ccc(OC(=O)N4CCC(N5CCCCC5)CC4)cc13)-c1cc3c(c(=O)n1C2)COC(=O)[C@]3(O)CC` [IRINOTECAN HCl )trihydrate)]: the “scaled lipid accumulation score” value under setting [1] was 1.1 (active).

Take `CC[C@@]1(O)C(=O)OCc2c1cc1n(c2=O)Cc2cc3c(CN(C)C)c(O)ccc3nc2-1` [Topotecan HCl]: the “scaled lipid accumulation score” value was no more than 0 under setting [6] and no more than 0 under setting [1]. `CCc1c2c(nc3ccc(OC(=O)N4CCC(N5CCCCC5)CC4)cc13)-c1cc3c(c(=O)n1C2)COC(=O)[C@]3(O)CC` [Irinotecan HCl Trihydrate]: the “scaled lipid accumulation score” value was no more than 0 under setting [6] and 0.228 under setting [1]. For the molecule `CC[C@@]1(O)C(=O)OCc2c1cc1n(c2=O)Cc2cc3c(CN(C)C)c(O)ccc3nc2-1` [Topotecan hydrochloride], the “scaled lipid accumulation score” value is 0.131 (library stock concentration: 4.4 mM) and 0.196 under setting [1]. Turning to `CC[C@@]1(O)C(=O)OCc2c1cc1n(c2=O)Cc2cc3c(CN(C)C)c(O)ccc3nc2-1`, the “scaled lipid accumulation score” value under setting [1] is no more than 0. With `CC[C@@]1(O)C(=O)OCc2c1cc1n(c2=O)Cc2cc3c(CN(C)C)c(O)ccc3nc2-1` [Topotecan], the “scaled lipid accumulation score” value (library stock concentration: 4.7 mM) is no more than 0.

With `CC[C@@]1(O)C(=O)OCc2c1cc1n(c2=O)Cc2cc3c(CN(C)C)c(O)ccc3nc2-1` [Topotecan hydrochloride hydrate], the “scaled lipid accumulation score” value under setting [1] is no more than -0.055. In the case of `CCc1c2c(nc3ccc(OC(=O)N4CCC(N5CCCCC5)CC4)cc13)-c1cc3c(c(=O)n1C2)COC(=O)[C@]3(O)CC` [Irinotecan hydrochloride], under setting [1], the “scaled lipid accumulation score” value is 0.299.

`N=C(N)N`: the “scaled lipid accumulation score” value under setting [1] is no more than 0.

`N=C(N)N` [Guanidine HCl]: the “scaled lipid accumulation score” value by setting is: under setting [6], no more than 0; under setting [1], no more than -0.001. With `CCCCC[C@H](O)/C=C/[C@H]1OC(O)C[C@H](O)[C@@H]1CCCCCCC(=O)O` (some centres not stated) [Thromboxane B1], under setting [2], the “scaled lipid accumulation score” value is 0.131. On to `C#CCCCCCCCCCCCC(O)CC(O)CO` (configuration not stated) [Avocadyne], for which the “scaled lipid accumulation score” value under setting [1] is 0.005. Same read-out and setting: under `COc1cccc(C(=O)NCCN2CCN(c3ccc(Cl)cc3)CC2)c1` stands 0.314; under `COc1ccccc1N1CCN(CCCNc2cc(=O)n(C)c(=O)n2C)CC1`, no more than 0. For `COc1ccc2cccc(N3CCN(CCNC(=O)c4ccc(F)cc4)CC3)c2c1`, under setting [1], the “scaled lipid accumulation score” value is 0.585.

Take `Cc1cccc(C(=O)NCN2CCN(c3ccccc3C#N)CC2)c1` [PD 168,077 maleate]: the “scaled lipid accumulation score” value under setting [1] is no more than 0. Turning to `COc1ccccc1N1CCN(CCCNc2cc(=O)n(C)c(=O)n2C)CC1` [Urapidil HCl], the “scaled lipid accumulation score” value is, setting by setting: under setting [6], no more than 0; under setting [1], no more than 0. `COc1ccccc1N1CCN(CCCCNC(=O)c2ccc(-c3ccc(C(C)=O)cc3)cc2)CC1`: the “scaled lipid accumulation score” value under setting [1] was 0.934 (active). Still for that read-out and setting: for `Cc1cccc(C(=O)NCN2CCN(c3ccccc3C#N)CC2)c1` the value was 0.009.

On to `COc1ccccc1N1CCN(CCCNc2cc(=O)n(C)c(=O)n2C)CC1` [Urapidil hydrochloride], for which the “scaled lipid accumulation score” value was no more than 0. Under setting [1], the “scaled lipid accumulation score” value was ≤ 0 and 0.02. As for `COc1ccccc1N1CCN(CCCNc2c(C)c(=O)n(C)c(=O)n2C)CC1` [Urapidil, 5-Methyl-], under setting [1], the “scaled lipid accumulation score” value is no more than 0. On the same count and under the same terms, under `Cl.O=C(NCCCCN1CCN(c2cccc(Cl)c2Cl)CC1)c1ccc2c(c1)Cc1ccccc1-2` stands 0.884 (active); under `COc1ccccc1N1CCN(CCCNc2cc(=O)n(C)c(=O)n2C)CC1` [Urapidil], no more than -0.027; under `COc1ccccc1N1CCN(CCCCNC(=O)c2ccc3ccccc3c2)CC1` [listing 1 of 2 here], 1.01 (active). As to `COc1ccccc1N1CCN(CCCCNC(=O)c2ccc3ccccc3c2)CC1` [listing 2 of 2 here], the “scaled lipid accumulation score” value was 0.307. `Cc1nccnc1N1CCCCC1`: the “scaled lipid accumulation score” value under setting [1] was no more than 0. Take `CCCCCC/C=C\CCCC(=O)CC(=O)N[C@H]1CCOC1=O` [N-3-oxo-tetradec-7(Z)-enoyl-L-Homoserine lactone]: the “scaled lipid accumulation score” value under setting [2] was no more than 0. In the case of `Cc1ccc(-c2c(-c3nn(C)c4ncnc(N5CC[C@H](N6CCCCC6)C5)c34)cnn2C)cc1`, the “scaled lipid accumulation score” value by setting is: under setting [6], no more than 0; under setting [1], 0.091. As for `CCCCCC(=O)CC[C@H]1[C@H](O)CC(=O)[C@@H]1CCCCCCC(=O)O` [13,14-dihydro-15-keto Prostaglandin E1], the “scaled lipid accumulation score” value under setting [2] is no more than 0.

On to `Cc1cc(Nc2nc(N[C@@H](C)c3ccc(F)cc3)c(C#N)cc2F)n[nH]1`, for which the “scaled lipid accumulation score” value was no more than -0.005 under setting [4]; no more than -0.005 under setting [5]; no more than 0 under setting [6]; 0.387 and 0.197 under setting [1]. `O=S(=O)(NO)c1ccccc1` [Piloty's Acid]: under setting [2], the “scaled lipid accumulation score” value was no more than 0.

For the molecule `Cn1cnc2cc3c(Nc4cccc(Br)c4)ncnc3cc21`, the “scaled lipid accumulation score” value under setting [6] is 0.044.

Turning to `CCCCCC=CCC=CCCCCCCCC(=O)OC(CO)CO` [2-Linoleoyl Glycerol], under setting [2], the “scaled lipid accumulation score” value was 0.053. Still for that read-out and setting: under `C[C@@H]1C[C@H]2O[C@@H]2/C=C\C=C\C(=O)Cc2c(Cl)c(O)cc(O)c2C(=O)O1` [Radicicol] stands 0.383; under `O=C(O)CCC/C=C\C[C@@H]1[C@@H](CCC(=O)CCc2ccccc2)[C@H](O)C[C@@H]1O` [15-keto Latanoprost (free acid)], no more than 0. `CCCCC(CC)CN1CCC(n2cc(CNC)nn2)CC1` (configuration not stated): under setting [1], the “scaled lipid accumulation score” value is 0.988 (active). With `CCCCC(CC)CN1CN(CC(CC)CCCC)CC(C)(N)C1` (configuration not stated) [Hexetidine], the “scaled lipid accumulation score” value is no more than 0. Moreover, the “scaled lipid accumulation score” value under setting [1] was 0.342.

Turning to `CNCc1cn(C2CCN(CCC(C)CC(C)(C)C)CC2)nn1` (configuration not stated), under setting [1], the “scaled lipid accumulation score” value is 1.05 (active).

Regarding `CCCCc1ccc(N=CNO)c(C)c1`, the “scaled lipid accumulation score” value under setting [2] was 0.03. Consider `CC(O)(CC(=O)O)CC(=O)O`, for which the “scaled lipid accumulation score” value under setting [1] was 0.023. On the same count and under the same terms, under `CC1(C)[C@H]2CC[C@@]1(C)C(=O)C2` [1r-camphor] stands no more than 0. Turning to `O=C(O)[C@H](O)c1ccccc1` [R-(-)-Mandelic Acid], under setting [2], the “scaled lipid accumulation score” value was 0.02. For `CSC(=N)NCCC[C@H](N)C(=O)O` [S-Methyl-L-thiocitrulline acetate], the “scaled lipid accumulation score” value under setting [1] is no more than -0.02. With `O=C(Nc1ncc(SCCN2CCCC2)s1)[C@]1(c2ccc(S(=O)(=O)C3CC3)cc2)C[C@@H]1C1CCCCC1`, the “scaled lipid accumulation score” value under setting [6] is 1.12 (active). Turning to `O=C(Nc1ncc(SCCN2CCCC2)s1)[C@]1(c2ccc(S(=O)(=O)C3CC3)cc2)C[C@H]1C1CCCCC1`, the “scaled lipid accumulation score” value under setting [1] was 0.143. Still for that read-out and setting: for `Cn1cccc1/C=C1\C(=O)NC(=O)c2ccccc21` the value was 0.017; for `O=C(Nc1ccccc1)N[C@@H]1C[C@@H](C(=O)O)Nc2cc(Cl)cc(Cl)c21`, no more than 0.

In the case of `CC(N)(C(=O)O)c1ccc(C(=O)O)cc1` (configuration not stated), the “scaled lipid accumulation score” value under setting [1] was 0.151. Consider `NC(=O)c1c(NC(=O)C2CC2)sc2c1CCCC2`, for which the “scaled lipid accumulation score” value was no more than -0.001 under setting [3], no more than -0.001 under setting [4], no more than -0.001 under setting [5] and 0.118 under setting [1]. For the molecule `CCN(CC)C(=O)c1ccc(Nc2nc(OCC3CCCCC3)c3[nH]cnc3n2)cc1` [Cdk2 Inhibitor IV, NU6140], the “scaled lipid accumulation score” value under setting [6] was no more than 0. For the molecule `CC1OC2(CS1)CN1CCC2CC1` (configuration not stated) [Cevimeline hydrochloride], the “scaled lipid accumulation score” value under setting [1] is no more than 0.
